27 molecules from PubChem BioAssay (EPA / NIEHS) can be followed below.

Results filed as inconclusive are left out. Calls of active or inactive are those of the source. Rule for the calls, unless noted: active = hit-call score of the fitted dose curve at least 0.9, where 1 is the maximum; inconclusive = response in the unintended direction; inactive = score below 0.9.

Assay [1] is described as follows: ATG_TGFb_CIS: Attagene CIS-FACTORIAL HepG2 Assay for human Transforming Growth Factor (TGF) (AID 2282967; active = hit-call score of the fitted dose curve at least 0.9, where 1 is the maximum; inactive = score below 0.9). The settings on record: HepG2 Attagene CIS TGFb reporter, mRNA transcription; actives raise or lower the signal. The method, boiled down:
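Multiplexed cis-reporter HepG2 system, 24 h treatment; mRNA induction read by fluorescence after RT-PCR and CE; DMSO negative control, bidirectional curve fitting.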

Assay [2] can be described thus: ATG_VDRE_CIS: Attagene CIS-FACTORIAL HepG2 Assay for human Vitamin D Receptor Element (VDRE) (AID 2282968; active = hit-call score of the fitted dose curve at least 0.9, where 1 is the maximum; inactive = score below 0.9). The note with it: HepG2 VDRE cis-reporter transcription, actives raise or lower the signal. The gist of the method:
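Transiently transfected HepG2 cells carrying cis-regulated reporter transcription units were exposed for 24 h. Reporter mRNA was measured by RT-PCR with fluorescent labelling and capillary electrophoresis, and fitted in both directions against DMSO.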

Assay [3] concerns the target Nuclear receptor subfamily 1 group I member 3 (Homo sapiens) (UniProt Q14994). Nature of the assay: ATG_CAR_TRANS: Attagene TRANS-FACTORIAL HepG2 Assay for human Constitutive Androstane Receptor (CAR) (AID 2282969).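 Note: activators raise reporter mRNA above DMSO so AC50 marks induction.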 The settings on record: HepG2 Attagene TRANS-FACTORIAL CAR reporter. The method, boiled down: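 HepG2 cells transiently transfected with GAL4-UAS reporter units; TRANS format reads activity of exogenous chimeric NR-Gal4 protein. After 24 h dosing, reporter mRNA quantified by RT-PCR, 6-FAM labelling and capillary electrophoresis; gain of signal fitted against DMSO.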

The target in assay [4] is Steroid hormone receptor ERR1 (Homo sapiens) (UniProt P11474). Put plainly: ATG_ERRa_TRANS: Attagene TRANS-FACTORIAL HepG2 Assay for human Estrogen-Related Receptor alpha (ERRa) (AID 2282971). The note with it: HepG2 Attagene TRANS reporter, ERRa transactivation. The gist of the method:
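Transfected HepG2, 24 h dosing, ERRa-Gal4 chimera driving GAL4-UAS reporter. Readout: reporter mRNA via RT-PCR plus capillary electrophoresis (fluorescence). Positive direction vs DMSO control.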

Assay [5] deals with X-box-binding protein 1 (Homo sapiens) (UniProt P17861). Nature of the assay: ATG_Xbp1_CIS: Attagene CIS-FACTORIAL HepG2 Assay for human X-box Binding Protein 1 (XBP1) (AID 2282972; active = hit-call score of the fitted dose curve at least 0.9, where 1 is the maximum; inactive = score below 0.9). The note with it: HepG2 XBP1 cis-element reporter, Attagene multiplex; actives raise or lower the signal. The gist of the method: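 HepG2 cells transiently transfected with multiple cis-element reporter units report endogenous TF activity; 24 h exposure, then reporter mRNA measured by RT-PCR, 6-FAM labelling, HpaI digestion and capillary electrophoresis. Bidirectional fitting versus DMSO.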

Assay [6] can be described thus: ATG_M_19_TRANS: Attagene TRANS-FACTORIAL HepG2 Assay for M19 Transcription Factor (Internal Marker) (AID 2282974). The note with it: HepG2 Attagene TRANS-FACTORIAL M19 internal marker reporter. The gist of the method: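 Measured here: internal-marker reporter transcript from HepG2 cells transfected with MRTUs, harvested at 24 h. cDNA PCR products were 6-FAM labelled by primer extension, cut with HpaI for 2 h at 37 C, and resolved by CE.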

A short description of assay [7]: ATG_GAL4_TRANS: Attagene TRANS-FACTORIAL HepG2 Assay for GAL4 (Internal Marker) (AID 2282976). The settings on record: HepG2 Attagene TRANS GAL4 internal marker reporter. The method, boiled down: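 RT-PCR/capillary electrophoresis readout of reporter mRNA. HepG2, transient MRTU transfection (GAL4-UAS reporters), 24 h compound exposure. Background-control endpoint, positive direction vs DMSO baseline.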

The target in assay [8] is Estrogen-related receptor gamma (Homo sapiens) (UniProt P62508). Put plainly: ATG_ERRg_TRANS: Attagene TRANS-FACTORIAL HepG2 Assay for human Estrogen-Related Receptor gamma (ERRg) (AID 2282977).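 Note: hits increase reporter signal over DMSO so potencies reflect activators.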 The settings on record: HepG2 Attagene TRANS reporter, ERRg transactivation. The method, boiled down:
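HepG2 cells transiently transfected with multiplexed GAL4-UAS reporter units driven by chimeric NR-Gal4 proteins; 24 h exposure. Reporter mRNA quantified by RT-PCR, fluorescent labelling, HpaI digestion and capillary electrophoresis; gain of signal vs DMSO.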

Assay [9] has as its target Glucocorticoid receptor (Homo sapiens) (UniProt P04150). Put plainly: ATG_GR_TRANS: Attagene TRANS-FACTORIAL HepG2 Assay for human Glucocorticoid Receptor (GR) (AID 2282978).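 Note: activators score as hits since higher reporter transcript over DMSO is fitted.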 The note with it: HepG2 Attagene TRANS GR reporter, mRNA transcription. The method, boiled down:
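Measurement of GAL4-UAS-driven reporter mRNA in human HepG2 liver cells 24 h post-dosing, using RT-PCR with fluorescent labelling and capillary electrophoresis; the transfected constructs report exogenous NR-GAL4 chimera activity, fitted upward against DMSO.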

For assay [10], the target named is Estrogen receptor (Homo sapiens) (UniProt P03372). Nature of the assay: ATG_ERa_TRANS: Attagene TRANS-FACTORIAL HepG2 Assay for human Estrogen Receptor alpha (ERa) (AID 2282970). The settings on record: HepG2 Attagene TRANS ERa GAL4 reporter, mRNA. The method, boiled down:
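After 24 h of compound treatment, RNA from HepG2 cells bearing transfected GAL4-UAS reporter constructs is converted to cDNA, amplified and fluorescently labelled. Capillary electrophoresis resolves the ERa-linked reporter; DMSO serves as negative control.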

Sequence of Glucocorticoid receptor (Homo sapiens) (P04150 whole entry, looked up, the tested form may be a part): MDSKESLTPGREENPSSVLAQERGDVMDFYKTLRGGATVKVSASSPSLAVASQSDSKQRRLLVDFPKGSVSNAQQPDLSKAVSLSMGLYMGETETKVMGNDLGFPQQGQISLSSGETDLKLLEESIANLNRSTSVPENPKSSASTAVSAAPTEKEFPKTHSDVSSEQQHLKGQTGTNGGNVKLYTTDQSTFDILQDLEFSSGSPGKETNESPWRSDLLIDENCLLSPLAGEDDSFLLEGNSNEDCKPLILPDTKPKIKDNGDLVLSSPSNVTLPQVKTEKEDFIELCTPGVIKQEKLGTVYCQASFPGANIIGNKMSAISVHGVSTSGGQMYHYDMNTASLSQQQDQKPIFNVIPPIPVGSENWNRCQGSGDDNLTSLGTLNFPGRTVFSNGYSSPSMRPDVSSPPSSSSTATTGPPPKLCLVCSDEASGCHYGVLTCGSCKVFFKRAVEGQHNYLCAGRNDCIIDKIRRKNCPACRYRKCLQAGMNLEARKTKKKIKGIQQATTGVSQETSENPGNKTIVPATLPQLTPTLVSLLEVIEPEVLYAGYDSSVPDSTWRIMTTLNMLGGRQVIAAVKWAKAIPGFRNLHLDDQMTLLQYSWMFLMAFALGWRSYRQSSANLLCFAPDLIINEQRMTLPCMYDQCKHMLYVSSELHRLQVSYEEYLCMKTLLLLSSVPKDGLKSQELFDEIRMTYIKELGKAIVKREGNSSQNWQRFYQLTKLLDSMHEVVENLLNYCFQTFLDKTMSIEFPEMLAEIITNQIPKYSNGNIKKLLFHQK
Sequence of Estrogen-related receptor gamma (Homo sapiens) (P62508 whole entry, looked up, the tested form may be a part): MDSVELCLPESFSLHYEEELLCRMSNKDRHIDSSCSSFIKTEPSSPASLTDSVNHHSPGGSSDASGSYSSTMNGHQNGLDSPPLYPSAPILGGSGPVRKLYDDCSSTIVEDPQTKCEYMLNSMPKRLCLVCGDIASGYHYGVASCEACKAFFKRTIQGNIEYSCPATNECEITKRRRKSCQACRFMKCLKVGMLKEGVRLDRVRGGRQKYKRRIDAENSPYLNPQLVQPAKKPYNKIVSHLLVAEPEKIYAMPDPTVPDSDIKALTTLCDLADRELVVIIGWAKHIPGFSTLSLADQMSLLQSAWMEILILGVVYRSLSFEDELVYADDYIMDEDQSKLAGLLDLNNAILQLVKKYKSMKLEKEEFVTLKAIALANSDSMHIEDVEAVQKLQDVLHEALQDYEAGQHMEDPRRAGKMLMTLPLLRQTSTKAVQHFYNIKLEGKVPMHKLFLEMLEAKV
Sequence of Nuclear receptor subfamily 1 group I member 3 (Homo sapiens) (Q14994 whole entry, looked up, the tested form may be a part): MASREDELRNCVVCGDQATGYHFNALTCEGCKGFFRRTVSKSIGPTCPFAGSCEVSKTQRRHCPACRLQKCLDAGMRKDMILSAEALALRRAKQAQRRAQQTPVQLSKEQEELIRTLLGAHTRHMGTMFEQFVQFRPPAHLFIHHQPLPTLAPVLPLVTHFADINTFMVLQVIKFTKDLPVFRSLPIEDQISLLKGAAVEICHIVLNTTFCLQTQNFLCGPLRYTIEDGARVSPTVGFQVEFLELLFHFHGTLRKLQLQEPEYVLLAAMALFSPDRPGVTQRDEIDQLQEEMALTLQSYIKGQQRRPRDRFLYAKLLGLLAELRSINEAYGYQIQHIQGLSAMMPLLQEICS
Sequence of X-box-binding protein 1 (Homo sapiens) (P17861 whole entry, looked up): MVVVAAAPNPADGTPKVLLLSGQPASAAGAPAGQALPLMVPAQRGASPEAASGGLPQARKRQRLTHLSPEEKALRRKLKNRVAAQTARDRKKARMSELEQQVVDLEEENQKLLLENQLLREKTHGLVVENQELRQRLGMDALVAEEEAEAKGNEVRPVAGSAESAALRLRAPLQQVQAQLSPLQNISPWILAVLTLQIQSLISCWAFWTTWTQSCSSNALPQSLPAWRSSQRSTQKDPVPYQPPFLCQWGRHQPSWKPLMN
Sequence of Steroid hormone receptor ERR1 (Homo sapiens) (P11474 whole entry, looked up, the tested form may be a part): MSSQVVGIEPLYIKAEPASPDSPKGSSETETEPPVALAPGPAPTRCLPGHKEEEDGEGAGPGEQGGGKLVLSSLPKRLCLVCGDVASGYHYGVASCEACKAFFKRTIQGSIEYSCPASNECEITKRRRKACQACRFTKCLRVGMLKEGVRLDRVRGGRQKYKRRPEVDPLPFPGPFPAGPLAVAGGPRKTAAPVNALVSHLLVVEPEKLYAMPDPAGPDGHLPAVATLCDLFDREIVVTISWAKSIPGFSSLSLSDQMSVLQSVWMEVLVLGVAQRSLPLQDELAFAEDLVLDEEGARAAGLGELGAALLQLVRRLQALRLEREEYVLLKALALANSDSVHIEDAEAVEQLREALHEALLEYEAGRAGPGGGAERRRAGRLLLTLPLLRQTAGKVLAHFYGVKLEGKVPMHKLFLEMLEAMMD
Sequence of Estrogen receptor (Homo sapiens) (P03372 whole entry, looked up, the tested form may be a part): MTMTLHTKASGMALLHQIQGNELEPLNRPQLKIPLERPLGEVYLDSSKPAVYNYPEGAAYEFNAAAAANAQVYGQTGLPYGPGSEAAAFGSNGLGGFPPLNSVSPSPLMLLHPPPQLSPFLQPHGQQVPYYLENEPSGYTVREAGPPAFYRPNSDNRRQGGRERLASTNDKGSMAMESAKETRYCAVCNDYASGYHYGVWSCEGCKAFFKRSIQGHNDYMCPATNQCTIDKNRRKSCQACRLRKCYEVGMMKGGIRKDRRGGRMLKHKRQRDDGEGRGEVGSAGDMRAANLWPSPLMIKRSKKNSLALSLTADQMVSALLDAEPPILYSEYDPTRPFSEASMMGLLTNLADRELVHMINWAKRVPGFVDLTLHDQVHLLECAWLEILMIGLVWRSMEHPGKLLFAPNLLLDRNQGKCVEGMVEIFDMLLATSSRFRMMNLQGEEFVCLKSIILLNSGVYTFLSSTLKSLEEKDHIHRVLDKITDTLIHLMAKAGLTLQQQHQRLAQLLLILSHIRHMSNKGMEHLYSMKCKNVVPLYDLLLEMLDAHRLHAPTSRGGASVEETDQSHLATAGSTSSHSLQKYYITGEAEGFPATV

In general, AC50 refers to the concentration at which the activity in the assay is half-maximal. For `Nc1ccc(N)c2c1C(=O)c1ccccc1C2=O`, the molecule was classed as inactive in assay [1], in assay [3], in assay [4], in [6], in [7] and in assay [8]. Moreover, the outcome in assay [9] was inactive. The results for the AC50 in assay [2] and in assay [5] were 6.59 µM (active) and 2.57 µM (active), respectively.

On to `Cc1cccc(Nc2ccccc2)c1`, for which the molecule was classed as inactive in assay [1] and in assay [3]. The AC50 is 58.2 µM (active) in assay [2] and 133 µM (active) in assay [5].

On to `FC(F)(F)COCC(F)(F)F`, for which the molecule was called inactive in assay [1], in assay [2], in [3], in assay [4], in [5] and in assay [6]. Besides, the molecule was called inactive in [7] and in assay [9].

In the case of `C#CC(C)N(C)C(=O)Nc1ccc(Cl)cc1` (stereo unspecified), the result in assay [1], in [2], in assay [3], in assay [4] and in [5] was inactive.

`O=[N+]([O-])c1ccc(O)cc1C(F)(F)F`: the outcome in assay [1], in assay [2], in assay [3], in assay [4], in assay [6] and in assay [8] was inactive. Besides, the molecule was called inactive in assay [9]. The AC50 in [5] is 31 µM (active).

With `NC1CCCCC1N` (stereo unspecified), the molecule was classed as inactive in [1], in assay [2], in assay [3] and in assay [4].

Regarding `COc1ccc(OC)c(N=Nc2c(O)ccc3ccccc23)c1`, the molecule was called inactive in assay [1], in assay [2], in [3], in assay [4], in assay [5] and in assay [8].

As to `CCCCCCCC(=O)OCCCCCC`, the molecule was classed as inactive in assay [1], in [2], in assay [3], in assay [4], in assay [5] and in [6].

As for `COc1ccc(COC(C)=O)cc1`, the result in assay [1], in assay [2], in [3], in [4], in assay [5] and in assay [6] was inactive. Also, the result in assay [8] was inactive.

In the case of `Cc1ccc(S(=O)(=O)Oc2ccc(N=Nc3ccc(-c4ccc(N=Nc5c(O)ccc6cc(S(=O)(=O)O)cc(S(=O)(=O)O)c56)c(C)c4)cc3C)cc2)cc1`, the AC50 in assay [1] is 40.6 µM (active); in [2], 14.1 µM (active). Besides, the molecule was called inactive in assay [3], in assay [4], in assay [5], in assay [6], in [7] and in [8]. For the same molecule, the molecule was classed as inactive in assay [9].

For the molecule `CCCC(=O)c1ccccc1`, the molecule was called inactive in assay [1], in assay [2], in [3], in assay [4], in assay [5] and in assay [6]. The molecule was called inactive in assay [7], in assay [8] and in assay [9].

Consider `N#Cc1ccc(CC(=O)c2cccc(C(F)(F)F)c2)cc1`, for which the outcome in [1], in [3], in [4], in [5], in assay [8] and in assay [9] was inactive. For the same molecule, the AC50 in assay [2] is 26.3 µM (active).

`CC(C)=CCCC(C)CC(=O)O` (stereo unspecified): the result in [1], in [2], in assay [3] and in assay [5] was inactive.

Regarding `C=CC(=O)OCCC#N`, the molecule was called inactive in assay [1], in assay [3], in assay [4] and in [8]. Moreover, the half-maximal activity concentration (AC50) in assay [2] is 48.8 µM (active).

Regarding `CCCCC(CC)COC(C)=O` (stereo unspecified), the outcome in assay [1], in assay [2], in assay [3], in assay [4], in assay [6] and in assay [7] was inactive.

As to `C1CCOC1`, the outcome in [1], in assay [2], in assay [3], in assay [4], in [5] and in assay [6] was inactive. Also, the molecule was classed as inactive in assay [7], in [8] and in assay [9].

On to `C[Si]1(C)O[Si](C)(C)O[Si](C)(C)O1`, for which the call in [1], in assay [2], in assay [3], in assay [4], in [5] and in assay [6] was inactive. Also, the outcome in [7] and in [8] was inactive.

For `C=C(C)CNCC`, the outcome in assay [1], in [2], in [3], in assay [4], in assay [5] and in assay [7] was inactive. Also, the result in [9] was inactive.

Regarding `COC(=O)c1ccc(OC)cc1`, the molecule was classed as inactive in [1], in assay [2], in [3], in assay [4], in assay [5] and in [6]. Besides, in [8], the call was inactive. Also, the concentration at half-maximal activity (AC50) in [9] was 15.1 µM (active).

Take `Oc1c(Cl)cc(Cl)c(Cl)c1Cc1c(O)c(Cl)cc(Cl)c1Cl`: the outcome in [1], in assay [3], in [4], in [5], in assay [6] and in assay [8] was inactive. In addition, the outcome in [9] was inactive. Further, in assay [2], the AC50 is 1.97 µM (active).

Consider `CCC(C)c1cc([N+](=O)[O-])cc([N+](=O)[O-])c1OC(=O)OC(C)C` (stereo unspecified), for which the figures for the AC50 in assay [1] and in assay [2] were 100 µM (active) and 0.705 µM (active), respectively. In addition, the call in assay [3], in assay [4], in assay [6] and in [8] was inactive.

Turning to `C#CC(C)(O)CC(C)C` (stereo unspecified), the outcome in assay [1], in [2], in assay [3], in assay [4] and in assay [6] was inactive.

For the molecule `COc1cccc(OC)c1O`, the call in [1], in assay [2], in assay [3] and in [5] was inactive.

As to `CCN(CCN)c1cccc(C)c1`, the molecule was classed as inactive in assay [1], in assay [3], in assay [10], in assay [5] and in [8]. In addition, in [2], the concentration at half-maximal activity (AC50) is 72.4 µM (active).

Regarding `c1ccc2cc(Nc3ccc(Nc4ccc5ccccc5c4)cc3)ccc2c1`, the molecule was classed as inactive in [1], in [2], in assay [3], in assay [4], in [5] and in assay [6]. Further, the molecule was called inactive in assay [7], in [8] and in assay [9].

Consider `O=C(O)CNc1ccccc1`, for which the molecule was called inactive in [1], in assay [2], in [3], in [4], in assay [8] and in assay [9].

For the molecule `CC(O)C1CCCCC1` (stereo unspecified), the result in assay [1], in [2], in assay [3], in assay [4], in assay [5] and in [7] was inactive. Moreover, the molecule was called inactive in assay [8] and in [9].
